Holding throughout (assay): NCI-60 one-dose screen, 48 h (100 = growth as untreated, 0 = no growth, -100 = all killed)
In assay [1] the test system is SR leukemia. The settings on record: 10 µM unless noted.
Assay [2] deals with RPMI-8226 leukemia. Particulars: 10 µM unless noted.
The subject of assay [3] is OVCAR-8 ovarian. The settings on record: 10 µM unless noted.
The test system of assay [4] is OVCAR-5 ovarian. The settings on record: 10 µM unless noted.
Assay [5] deals with OVCAR-4 ovarian. The settings on record: 10 µM unless noted.
Assay [6] deals with SK-OV-3 ovarian. The settings on record: 10 µM unless noted.
In assay [7] the test system is IGROV1 ovarian. Particulars: 10 µM unless noted.
Assay [8] concerns OVCAR-3 ovarian. Particulars: 10 µM unless noted.
The subject of assay [9] is HS 578T breast. The settings on record: 10 µM.
Assay [10] has as its system NCI/ADR-RES ovarian. The settings on record: 10 µM unless noted.
Assay [11] has as its system T-47D breast. The settings on record: 10 µM unless noted.
The test system of assay [12] is MDA-MB-435 melanoma. The settings on record: 10 µM unless noted.
In assay [13] the test system is SW-620 colon. Particulars: 10 µM unless noted.
Assay [14] concerns MCF7 breast. The settings on record: 10 µM unless noted.
For assay [15], the system named is HCT-116 colon. Particulars: 10 µM unless noted.
Assay [16] concerns KM12 colon. The settings on record: 10 µM unless noted.
Assay [17] concerns BT-549 breast. The settings on record: 10 µM unless noted.
For assay [18], the system named is HCC-2998 colon. The settings on record: 10 µM.

The structures appear in SMILES notation. About 83,000 compounds went through this panel and 20% of them were active in at least one assay; those are over-represented in the sample as a whole.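 The test compound was applied at a single concentration to cells in 96-well plates for 48 hours, and percent growth was recorded.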 A number with no mark means an inactive call. Active and inactive are the calls of the source. Rule for the calls: active = growth percent below 10; inactive = the rest.

For the compound `Clc1nc(Cl)c2ncn(C/C=C\Cn3cnc4c(Cl)nc(Cl)nc43)c2n1`, the growth in [1] was -48.2% (active); in assay [2], -61.2% (active); in assay [3] it was -57.4% (active); in assay [4], -9.17% (active); in [5], -89.2% (active); in assay [6], 32.8%. In addition, the growth was -82.3% (active) in [7]; -97% (active) in [8]; -41.5% (active) in assay [9]; 30.1% in assay [10]; -44.4% (active) in assay [11]; -66.9% (active) in assay [12]. In addition, the growth in assay [13] is -52.6% (active); in [14], -78% (active); in assay [15], -71% (active); in [16], -69.2% (active).
As for `NC[C@@](O)(c1ccc(Cl)cc1)c1ccc(-c2cn[nH]c2)cc1`, the growth in [1] is 0.545% (active); in assay [2] it was 19.1%; in assay [3], 29.1%; in assay [4] it was 18.8%; in assay [5], 16.9%; in [6], 20%. The growth was -18% (active) in assay [7]; 52.4% in assay [8]; 40.9% in assay [10]; -57.9% (active) in assay [11]; 14.6% in assay [17]; 12.2% in [12]. Also, the growth in assay [13] was 7.7% (active); in assay [14], -22.2% (active); in [15], 0.471% (active); in [18], 12.7%; in assay [16], 16.6%.
For the compound `O=C(NOCCO)c1cc(CN2OCCCC2=O)c(F)c(F)c1Nc1ccc(I)cc1F`, the growth in assay [1] is 65.6%; in assay [2], 78.8%; in assay [3] it was 52.1%; in [4], 20.2%; in assay [5], 64.5%; in [6] it was 52.3%. Further, the growth in assay [7] was 21.2%; in [8], 103%; in assay [10] it was 58.1%; in assay [11], 67.6%; in assay [17], 80.5%; in assay [12], 36.9%. Besides, the growth in assay [13] is 24.1%; in assay [14], 88.7%; in assay [15], 13.9%; in [18] it was -18.6% (active); in assay [16], 26.6%.
For `Cc1cc2c(F)c(Oc3ncnn4cc(OC[C@@H](C)OC(=O)[C@H](C)N)c(C)c34)ccc2[nH]1`, the growth in assay [1] was 18.5%; in assay [2], 47.1%; in assay [3], 61.7%; in assay [4], 25.8%; in [5], 65.5%; in assay [6], 73.9%. The growth was 20.8% in assay [7]; 81.1% in [8]; 90.5% in [10]; 70.5% in [11]; 80.8% in assay [17]; 28.6% in [12]. Moreover, the growth in assay [13] was 20.3%; in assay [14], 39.6%; in assay [15], 19.3%; in [18], 37.5%.
For `O=C1C=CC2(NN=C(c3ccccc3)N2c2ccccc2)c2cccc(O)c21` (stereo not drawn), the growth in assay [1] was 38.5%; in [2], 65.5%; in assay [3] it was 62.2%; in assay [4], 39.9%; in assay [5] it was 40.8%; in assay [6] it was 91.2%. For the same compound, the growth in assay [7] is 53.8%; in assay [8] it was 11.3%; in assay [10] it was 42.2%; in assay [11] it was 78.8%; in assay [17], 41.1%; in assay [12] it was -92.4% (active). In addition, the growth is 34.9% in [13]; 35.4% in [14]; 18.1% in [15]; 54.2% in assay [18]; 47.3% in assay [16].
`CN1C/C=C\CCOc2cccc(c2)-c2ccnc(n2)Nc2cccc(c2)C1`: the growth was -29.1% (active) in [1]; -42.5% (active) in [2]; -22.4% (active) in assay [3]; 6.02% (active) in [4]; -28.5% (active) in assay [5]; -17.2% (active) in assay [6]. The growth in assay [7] is -44.9% (active); in assay [8], 3.03% (active); in [10], -29% (active); in assay [11], -42.4% (active); in [17] it was -69.4% (active); in [12], -85.2% (active). For the same compound, the growth in [13] was -5.5% (active); in assay [14], -33% (active); in assay [15], -50% (active).
In the case of `COc1cc(Nc2c(C#N)cnc3cc(OCCCN4CCN(C)CC4)c(OC)cc23)c(Cl)cc1Cl`, the growth was 31.5% in assay [1]; 59.3% in assay [2]; 42.9% in assay [3]; 22.8% in assay [4]; 56% in assay [5]; 44.3% in [6]. Also, the growth in assay [7] is 6.33% (active); in assay [8], 77.9%; in [10] it was 78.6%; in [11], 59.4%; in [17], 85.2%; in assay [12] it was 31.1%. The growth in assay [13] is 37%; in assay [14], 58.3%; in assay [15], 23.3%; in assay [18], 26.9%; in [16], 32.9%.
For the compound `COc1cc(CCc2cc(NC(=O)c3ccc(N4C[C@@H](C)N[C@@H](C)C4)cc3)n[nH]2)cc(OC)c1`, the growth was -11% (active) in assay [1]; 41.5% in [2]; 58.4% in assay [3]; 29.7% in assay [4]; 49.6% in assay [5]; 25.6% in assay [6]. The growth is 16.7% in assay [7]; 78.8% in [8]; 91.3% in assay [10]; 63.7% in assay [11]; 43.8% in assay [17]; 28.4% in [12]. In addition, the growth was 28.7% in [13]; 19.9% in assay [14]; 25.6% in assay [15]; 56.3% in assay [18]; 3.18% (active) in assay [16].
Consider `COc1ccc(-c2cc3c(oc2=O)-c2ccccc2OC3OC(C)=O)cc1` (stereo not drawn), for which the growth is 80.7% in assay [1]; 83.1% in [2]; 107% in assay [3]; 111% in assay [4]; 90.7% in [5]; 93.4% in assay [6]. The growth was 103% in assay [7]; 109% in assay [8]; 89% in assay [9]; 93.8% in [10]; 68.5% in [11]; 110% in [12]. In addition, the growth was 98.7% in assay [13], 89.6% in assay [14], 74% in assay [15] and 111% in assay [16].
For `CCCCCCCCCNCCCCCCCCC`, the growth is -22.9% (active) in [1]; -22.4% (active) in assay [2]; 73.5% in assay [3]; 63.5% in assay [4]; 29.2% in assay [5]; 92.6% in assay [6]. Moreover, the growth in [7] is 50.8%; in assay [8] it was 86%; in [9], 83.7%; in [10], 68.3%; in [11] it was 57.7%; in assay [12] it was 47.6%. Also, the growth in assay [13] is 41.5%; in assay [15], 20.2%; in [18], 23.8%; in [16], 22.6%.
In the case of `CCN(CCO)CCCOc1ccc2c(Nc3cc(CC(=O)Nc4cccc(F)c4)[nH]n3)ncnc2c1`, the growth is 12.3% in assay [1]; 72.5% in assay [2]; 49.8% in assay [3]; 20.7% in assay [4]; 48.4% in [5]; 68.3% in assay [6]. Also, the growth is 16.4% in assay [7]; 44.4% in assay [8]; 70.7% in [10]; 19.6% in assay [11]; 54.7% in [17]; 11.1% in assay [12]. Further, the growth in assay [13] is 15.6%; in assay [14], 6.03% (active); in assay [15] it was 11.1%; in assay [18], 4.66% (active).
Consider `NC1(C(=O)N[C@@H](CCO)c2ccc(Cl)cc2)CCN(c2ncnc3[nH]ccc23)CC1`, for which the growth is 23.7% in assay [1]; 80% in assay [2]; 76.4% in assay [3]; 51.6% in assay [4]; 64.9% in assay [5]; -6.71% (active) in assay [6]. The growth is 3.26% (active) in [7]; 61.3% in assay [8]; 90.7% in [10]; 11.7% in assay [11]; -9.59% (active) in assay [17]; 26.3% in [12]. Besides, the growth in assay [13] is 62.7%; in [14] it was 27.4%; in [15], 45.7%; in assay [18] it was 46.8%; in [16] it was 5.76% (active).
For `CO[C@H]1C[C@@H]2CC[C@@H](C)[C@@](O)(O2)C(=O)C(=O)N2CCCC[C@H]2C(=O)O[C@H]([C@H](C)C[C@@H]2CC[C@@H](OP(C)(C)=O)[C@H](OC)C2)CC(=O)[C@H](C)/C=C(\C)[C@@H](O)[C@@H](OC)C(=O)[C@H](C)C[C@H](C)\C=C/C=C/C=C/1C`, the growth in [1] was 13.1%; in assay [2], 34.8%; in [3], 34.3%; in [4] it was 60.7%; in assay [5], 28.6%; in assay [6], 12.2%. The growth is 24.4% in [7]; 59.7% in assay [8]; 51.4% in assay [10]; 11.5% in assay [11]; 39.7% in assay [17]; 56.7% in [12]. Moreover, the growth in [13] is 60.1%; in assay [14], 30.5%; in assay [15], 65.1%; in assay [18], 56.4%.
Regarding `Cc1cc(C(=O)Nc2cc(Oc3ccc4nc(NC(=O)C5CC5)cn4n3)ccc2C)n(C)n1`, the growth in assay [1] is 29.5%; in assay [2], 48.6%; in [3], 30.2%; in assay [4], 11.6%; in assay [5] it was 49%; in [6] it was 17.9%. Also, the growth in assay [7] was 12%; in [8], 52.8%; in assay [10] it was 60.2%; in assay [11], 53.4%; in assay [17], 30.1%; in assay [12], 34.3%. Further, the growth is 15.2% in assay [13]; 33.7% in assay [14]; 6.14% (active) in assay [15]; 2.16% (active) in assay [18]; 12.2% in assay [16].
Turning to `O=C(NC1CCNCC1)c1[nH]ncc1NC(=O)c1c(Cl)cccc1Cl`, the growth is 2.12% (active) in assay [1]; 1.32% (active) in [2]; 9% (active) in assay [3]; 9.52% (active) in assay [4]; 8.44% (active) in assay [5]; 7.3% (active) in assay [6]. Further, the growth in assay [7] was 10.2%; in assay [8], 4.35% (active); in assay [10], 85%; in assay [11] it was -3.82% (active); in assay [17], 7.37% (active); in assay [12], -43.3% (active). Further, the growth in [13] was 6.16% (active); in assay [14], 3.78% (active); in [15] it was 4.77% (active); in assay [18] it was -2.4% (active); in [16] it was 8.2% (active).
`Cc1cc(Nc2cc(N3CCN(C)CC3)nc(/C=C/c3ccccc3)n2)n[nH]1`: the growth in [1] is -13.6% (active); in assay [2], 28.3%; in assay [3], 36.1%; in assay [4], 13.2%; in [5], 41%; in assay [6], 3.69% (active). Besides, the growth in assay [7] is -30.7% (active); in assay [8], 43.8%; in [10], 15.7%; in assay [11] it was -24.7% (active); in assay [17], 8.9% (active); in assay [12] it was 6.58% (active). The growth was 0.289% (active) in assay [13], 0.852% (active) in [14], 0.937% (active) in assay [15] and -61.5% (active) in assay [18].
